Each structure is given as a SMILES string. The panel holds about 83,000 compounds, 20% with a hit somewhere; the sample as a whole holds those more often.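 Single-concentration screen, 48 h exposure, 96-well plates. Endpoint: percent growth. Below 10 = active.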 Values without a mark were called inactive. Active and inactive are the calls of the source.

This assay deals with SF-268 CNS. Put plainly: NCI-60 one-dose screen, 48 h (100 = growth as untreated, 0 = no growth, -100 = all killed). Conditions: 10 µM unless noted.
For the molecule `O=C(Nc1cccc2ccccc12)c1cc2ccccc2cc1O`, the growth is 23.8%.

With `COc1cc2c(O)n(CCCN3CCOCC3)c3c4cnc5cccc(c(=O)c3c2cc1OC)c54`, the growth was 33.1%.

Turning to `C#CCNC(=O)CC[C@@H](C)[C@H]1CC[C@H]2[C@@H]3CC[C@@H]4CC(=O)CC[C@]4(C)[C@H]3CC[C@]12C`, the growth was -20.4% [100 µM] (active).

As for `COc1ccc(NC(=O)Nc2ccc(-c3cccnc3)cc2N2CCC(CO)CC2)cc1`, the growth is 52.5%.

As to `CC1(C(=O)O)CCC(N)(C(=O)O)C1(C)C` (configuration not stated), the growth is 112%.

With `COc1ncc(-c2ccc3nccc(C#CCCCCC(=O)NO)c3c2)cc1NS(=O)(=O)c1ccc(F)cc1F`, the growth is -11.6% (active).

Take `O=C(O)CC1CCCCC1c1ccccc1` (configuration not stated): the growth is 109%.

For `CC(C)=CC/C=C(/C)[C@H]1CC[C@]2(C)[C@@H]1CC[C@@H]1[C@@]3(C)CCC(=O)NC(C)(C)[C@@H]3CC[C@]12C`, the growth is 10.9% [100 µM].

On to `Cc1nc(Cl)c2c(n1)N(C)c1ccc(Cl)cc1C(C)C2` (configuration not stated), for which the growth was 88.9%.

On to `Cc1ccc(N)c(O)c1`, for which the growth is 103%.

As to `Nc1ccc(Cl)c([N+](=O)[O-])c1`, the growth was 96.7%.

With `O=[N+]([O-])c1cccc(N=NNc2cccc([N+](=O)[O-])c2)c1`, the growth was 93.5%.

In the case of `C=C(C)[C@@H]1CC[C@]2(C)[C@H](CC[C@@H]3[C@@H]([C@@](C)(O)CCC=C(C)C)CC[C@]32C)[C@@]1(C)CCC(=O)N1CCN(C)CC1`, the growth is -79.4% [100 µM] (active).

Take `Cn1cc(-c2noc(C(=O)c3cn(C)c4ncc(Br)cc34)n2)c2ccccc21`: the growth is 94.6%.

For the molecule `COc1cc(NCc2ccccc2O)c2ncccc2c1`, the growth was 110%.

As for `Cc1ccc(C2=C/C(=C/c3ccc(Br)cc3)C(=O)N2CCc2ccc(S(N)(=O)=O)cc2)cc1`, the growth was 87.6%.

Consider `Nc1nc(Nc2ccccc2)c2ncn(Cc3ccc4c(c3)OCO4)c2n1`, for which the growth was 62.8%.

As to `O=C(CCCSc1nc(-c2ccccc2)cc(-c2ccccc2)n1)NO`, the growth was 0.164% (active).

For the molecule `FC(F)(F)c1ccc2c(c1)Sc1ccccc1N2`, the growth is 92.9%.

Regarding `O=C1NC(=O)C(Cc2ccccc2)(Cc2ccccc2)N1`, the growth is 95.1%.

Turning to `C=C(C)[C@@H]1CC[C@]2(C(=O)N3CCN(C)CC3)CC[C@]3(C)[C@H](CC[C@@H]4[C@@]5(C)C/C(=C/c6ccncc6)[C@H](O)C(C)(C)[C@@H]5CC[C@]43C)[C@@H]12`, the growth is 4.1% [100 µM] (active).

`C[C@@H](NC(=O)[C@@H](CC(=O)N1CCC(N2CCCCC2)CC1)N1C(=O)[C@@H](N2C(=O)OC[C@@H]2c2ccccc2)[C@H]1/C=C/c1cccc(Cl)c1)c1ccccc1`: the growth was 67.9%.

As for `N#C/C(=C(/O)CCCO)c1nc2ccccc2c(=O)[nH]1`, the growth was 112%.

On to `Cn1cc(-c2nnc(-c3cn(C)c4ncc(Br)cc34)s2)c2cc(Br)ccc21`, for which the growth is 90.9%.

Consider `CC1(C)CC[C@]2(C(=O)OC(=O)[C@]34CCC(C)(C)C[C@@H]3C3=CC[C@@H]5[C@@]6(C)CCC(=O)C(C)(C)[C@@H]6CC[C@@]5(C)[C@]3(C)CC4)CC[C@]3(C)C(=CC[C@@H]4[C@@]5(C)CCC(=O)C(C)(C)[C@@H]5CC[C@]43C)[C@H]2C1`, for which the growth was 63.4% [100 µM].

As to `Cn1cc(-c2noc(-c3cn(C)c4ncc(Br)cc34)n2)c2cc(Cl)ccc21`, the growth was 59.1%.

On to `CCc1cccc(Cl)c1`, for which the growth is 106%.

As to `c1cc2ccc3cc2cc1CNCCN1CCNCc2ccc4ccc(cc4c2)CNCCN(CCNC3)CCNCc2ccc3ccc(cc3c2)CNCC1`, the growth is -13.6% (active).

As for `COc1ccc(-c2cc(-c3ccccc3)nc(NCCNc3ccnc4cc(Cl)ccc34)n2)cc1`, the growth is -40.1% (active).

On to `O=C(N/N=C\c1cc(Cl)ccc1O)N/N=C/c1cc(Cl)ccc1O`, for which the growth was 57.9%.

On to `O=C1Nc2ccccc2/C1=C/C(=O)c1ccc(N2CCCCC2)cc1`, for which the growth is 71.7%.

In the case of `O=c1c2c3c(sc2n2cnnc2n1Cc1ccccc1)CCCC3`, the growth is 107%.

In the case of `Cn1c(=O)c(C#N)c(-c2ccco2)n2c(S(=O)(=O)Cc3ccccc3)nnc12`, the growth is 104%.

Turning to `CCCCCn1sc(=O)n(Cc2ccc(CNC(=O)OCc3ccc4cccc(O)c4n3)cc2)c1=O`, the growth is 27.6%.

Take `O=C(N/N=C/c1ccc([N+](=O)[O-])cc1)c1ccc(Br)o1`: the growth is 111%.

As for `C=C(C)[C@@H]1CC[C@]2(COCCC#N)CC[C@]3(C)[C@H](CC[C@@H]4[C@@](C)(CCCNCCC#N)[C@H](C(=C)C)CC[C@]43C)[C@@H]12`, the growth is 53% [100 µM].

In the case of `C=C(C)[C@@H]1CC[C@]2(C(=O)OC)CC[C@]3(C)[C@H](CC[C@@H]4[C@@]5(C)CC/C(=N\OCCC(=NCCC#N)NOCCC#N)C(C)(C)[C@@H]5CC[C@]43C)[C@@H]12`, the growth is 29.1% [100 µM].

The values are drawn from PubChem BioAssay (NCI).
